Consider 39 compounds from PubChem BioAssay (NCI).

Each structure is given as a SMILES string. This is part of a sample that, as a whole, favours compounds with a hit. Of some 79,000 tested, about 15% had one in any assay. The source made the active and inactive calls. Rule as the data show it: active = growth inhibition above about 70%; inactive = the rest.

The first assay in a line: NCI Yeast Anticancer Drug Screen. Data for the rad50 strain (AID 155).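 Also: 0% = growth of vehicle-only cultures of the same strain.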 To be noted: S. cerevisiae rad50 strain growth inhibition; at 50.0 µM; active compounds read high. The essentials:
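Genetically altered yeast (DNA repair pathway); compound treatment; growth inhibition vs vehicle ctrl.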
In the case of `CN(C)CCC(=O)c1ccc(O)cc1`, the growth inhibition is 4.6% (inactive).
Regarding `Cc1ccncc1C(N)=O`, the growth inhibition is -1.4% (inactive).
As to `N#Cc1c(N)sc(=S)c2c1CCCC2`, the growth inhibition is 9.65% (inactive).
For `Nc1nc(N)c(N=Nc2ccc(C(=O)O)cc2)c(N)n1`, the growth inhibition was -3.65% (inactive).
On the same count and under the same terms, next, `NC(C(=O)O)C(O)c1ccco1` (stereo not drawn): 6.6% (inactive).
Consider `COc1ccc(Oc2c(I)cc(CC(NC(C)=O)C(=O)O)cc2I)cc1` (stereo not drawn), for which the growth inhibition is 43.1% (inactive).
Turning to `O=[N+]([O-])c1cccc(C(F)(F)F)c1`, the growth inhibition was -3.9% (inactive).
In the case of `COc1ccc2c(c1)CCc1c-2n[nH]c1-c1[nH]nc2c1CCc1cc(OC)ccc1-2`, the growth inhibition is 0.5% (inactive).
On to `O=C1c2ccccc2C(=O)N1OCc1ccccc1`, for which the growth inhibition was -18.1% (inactive).
As for `CCOC(=O)c1[nH]c(C)c(C(C)=O)c1C`, the growth inhibition was -0.45% (inactive).
As for `O=C(O)c1ccnc(Br)c1`, the growth inhibition was -3.05% (inactive).
Take `COc1ccc(-c2cc3c(nn2)-c2ccccc2C3=O)cc1`: the growth inhibition was 1.1% (inactive).
On the same count and under the same terms, then `CC(=O)OC1CC2C(C)(C)OC3CC(=O)OCC32C2CCC3(C)C(=CCC3c3ccoc3)C12C` (stereo not drawn), with 6.45% (inactive); and `CC(=O)Nc1ccc(NC(C)=O)c2c1C(=O)c1ccccc1C2=O`, with 5.55% (inactive); and `CCOc1ccccc1/C=N/Nc1nc2ccccc2o1`, with 30.6% (inactive).
In the case of `CCOC(=O)c1ccc(Nc2sc(C(=O)c3cccc([N+](=O)[O-])c3)c(N)c2C#N)cc1`, the growth inhibition is -9.95% (inactive).
On the same count and under the same terms, then `CC(=O)OCCO`, with 9.6% (inactive).
Regarding `O=C(/C=C/C(=O)c1ccccc1)c1ccccc1`, the growth inhibition was 41.8% (inactive).
Take `C=CCNC(=O)c1ccc(OC)cc1`: the growth inhibition is 12.5% (inactive).
Turning to `CC(=O)c1cc2c(cc1F)C(C)(C)CCC2(C)C`, the growth inhibition was -23.2% (inactive).
In the case of `CCc1nc(N)nc(N)c1-c1ccc(Cl)cc1`, the growth inhibition is -9.9% (inactive).
Consider `CCCC[P+](c1ccccc1)(c1ccccc1)c1ccccc1`, for which the growth inhibition is 45.5% (inactive).
On the same count and under the same terms, next, `COC1=CC(=O)c2nc(Cl)ccc2C1=O`: 29% (inactive); `COCCCC/C(=N\OCCN)c1ccc(C(F)(F)F)cc1`: 26.5% (inactive); `CCS(=O)(=O)CCCl`: 12.2% (inactive).
As for `Nc1nc2c(c(-c3nc(N)nc4c3CCc3ccccc3-4)n1)CCc1ccccc1-2`, the growth inhibition was -0.5% (inactive).
Take `C[N+](C)(C)C(=O)c1ccccc1`: the growth inhibition is 21.6% (inactive).
`CCCCC(=O)c1ccc(OC)cc1`: the growth inhibition is 1.9% (inactive).
In the case of `COc1cc(C(=O)NC(=S)Nc2ccc3ccccc3c2)cc(OC)c1OC`, the growth inhibition is 11.3% (inactive).
Take `CCC/C=C(/C(C)=O)C(=O)OCC`: the growth inhibition was 18.9% (inactive).
As for `CCOC(=O)c1cc2cccc(OC)c2oc1=O`, the growth inhibition is 6.15% (inactive).
In the case of `O=C(Nc1cccc(NC(=O)Nc2cc(C(F)(F)F)ccc2Cl)c1)Nc1cc(C(F)(F)F)ccc1Cl`, the growth inhibition was 18.8% (inactive).
On the same count and under the same terms, next, `C=C1CC/C=C(\C)C(=O)C[C@@H]2[C@@H]1CC2(C)C`: 5.85% (inactive).
For the compound `Cc1cc(C)c(CC(=O)O)c(C)c1`, the growth inhibition was 30.5% (inactive).
As for `CCOc1ccc(/C=C/C(=O)c2ccccc2)cc1`, the growth inhibition was -9.9% (inactive).
For `O=C1C=CC2=C3c4cc(O)c(O)cc4CC3(O)COC2=C1O` (stereo not drawn), the growth inhibition was -40.6% (inactive).
In the case of `COc1cc2c3c(n(C)c(=O)c2cc1OC)-c1cc2c(cc1C3=O)OCO2`, the growth inhibition is 8.35% (inactive).
For the compound `O=c1cc(-c2ccccc2)[nH]c(=S)[nH]1`, the growth inhibition was -13.4% (inactive).
Take `C=CCc1cc(C(C)=O)cc(OC)c1O`: the growth inhibition was -16.1% (inactive).

The next assay is described as follows: NCI Yeast Anticancer Drug Screen. Data for the mec2-1 strain (AID 157). The following applies: S. cerevisiae mec2-1 strain, at 50.0 µM, active compounds read high. The essentials:
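Strain: mec2-1 (DNA repair/cell cycle alteration). Compound exposure, then growth measured; inhibition expressed relative to vehicle.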
Consider `CN(C)CCC(=O)c1ccc(O)cc1`, for which the growth inhibition was 8.65% (inactive).
On to `Cc1ccncc1C(N)=O`, for which the growth inhibition was -2.8% (inactive).
Consider `N#Cc1c(N)sc(=S)c2c1CCCC2`, for which the growth inhibition was 9.85% (inactive).
Turning to `Nc1nc(N)c(N=Nc2ccc(C(=O)O)cc2)c(N)n1`, the growth inhibition is 7.35% (inactive).
For the compound `NC(C(=O)O)C(O)c1ccco1` (stereo not drawn), the growth inhibition was -0.1% (inactive).
For `COc1ccc(Oc2c(I)cc(CC(NC(C)=O)C(=O)O)cc2I)cc1` (stereo not drawn), the growth inhibition is 40.5% (inactive).
`O=[N+]([O-])c1cccc(C(F)(F)F)c1`: the growth inhibition is -12.1% (inactive).
With `COc1ccc2c(c1)CCc1c-2n[nH]c1-c1[nH]nc2c1CCc1cc(OC)ccc1-2`, the growth inhibition is 0.35% (inactive).
Turning to `O=C1c2ccccc2C(=O)N1OCc1ccccc1`, the growth inhibition was -30.6% (inactive).
For `CCOC(=O)c1[nH]c(C)c(C(C)=O)c1C`, the growth inhibition was -22.5% (inactive).
`O=C(O)c1ccnc(Br)c1`: the growth inhibition is -0.05% (inactive).
In the case of `COc1ccc(-c2cc3c(nn2)-c2ccccc2C3=O)cc1`, the growth inhibition was -16.7% (inactive).
Same read-out and setting: then `CC(=O)OC1CC2C(C)(C)OC3CC(=O)OCC32C2CCC3(C)C(=CCC3c3ccoc3)C12C` (stereo not drawn), with -5.7% (inactive).
Take `CC(=O)Nc1ccc(NC(C)=O)c2c1C(=O)c1ccccc1C2=O`: the growth inhibition is -24.1% (inactive).
With `CCOc1ccccc1/C=N/Nc1nc2ccccc2o1`, the growth inhibition is 0.4% (inactive).
As to `CCOC(=O)c1ccc(Nc2sc(C(=O)c3cccc([N+](=O)[O-])c3)c(N)c2C#N)cc1`, the growth inhibition is -9.95% (inactive).
Regarding `CC(=O)OCCO`, the growth inhibition is 3.5% (inactive).
As for `O=C(/C=C/C(=O)c1ccccc1)c1ccccc1`, the growth inhibition is 16.4% (inactive).
Take `C=CCNC(=O)c1ccc(OC)cc1`: the growth inhibition was 6.5% (inactive).
Consider `CC(=O)c1cc2c(cc1F)C(C)(C)CCC2(C)C`, for which the growth inhibition was -30.4% (inactive).
For `CCc1nc(N)nc(N)c1-c1ccc(Cl)cc1`, the growth inhibition was 2.9% (inactive).
In the case of `CCCC[P+](c1ccccc1)(c1ccccc1)c1ccccc1`, the growth inhibition is 40% (inactive).
Regarding `COC1=CC(=O)c2nc(Cl)ccc2C1=O`, the growth inhibition was 9.95% (inactive).
Same read-out and setting: next, `COCCCC/C(=N\OCCN)c1ccc(C(F)(F)F)cc1`: 4.6% (inactive); `CCS(=O)(=O)CCCl`: -5.1% (inactive); `Nc1nc2c(c(-c3nc(N)nc4c3CCc3ccccc3-4)n1)CCc1ccccc1-2`: -12.6% (inactive).
Turning to `C[N+](C)(C)C(=O)c1ccccc1`, the growth inhibition was 21.4% (inactive).
`CCCCC(=O)c1ccc(OC)cc1`: the growth inhibition is -8.4% (inactive).
Same read-out and setting: next, `COc1cc(C(=O)NC(=S)Nc2ccc3ccccc3c2)cc(OC)c1OC`: 2.6% (inactive); `CCC/C=C(/C(C)=O)C(=O)OCC`: -4.6% (inactive).
Still for that read-out and setting: then `CCOC(=O)c1cc2cccc(OC)c2oc1=O`, with 3.45% (inactive).
The same measure, in the same setting: then `O=C(Nc1cccc(NC(=O)Nc2cc(C(F)(F)F)ccc2Cl)c1)Nc1cc(C(F)(F)F)ccc1Cl`, with -15.8% (inactive); and `C=C1CC/C=C(\C)C(=O)C[C@@H]2[C@@H]1CC2(C)C`, with 11.8% (inactive).
With `Cc1cc(C)c(CC(=O)O)c(C)c1`, the growth inhibition is 6.3% (inactive).
The same measure, in the same setting: next, `CCOc1ccc(/C=C/C(=O)c2ccccc2)cc1`: -15.9% (inactive).
Regarding `O=C1C=CC2=C3c4cc(O)c(O)cc4CC3(O)COC2=C1O` (stereo not drawn), the growth inhibition was -45.4% (inactive).
Same read-out and setting: next, `COc1cc2c3c(n(C)c(=O)c2cc1OC)-c1cc2c(cc1C3=O)OCO2`: -15.2% (inactive); `O=c1cc(-c2ccccc2)[nH]c(=S)[nH]1`: -11.9% (inactive); `C=CCc1cc(C(C)=O)cc(OC)c1O`: -6.7% (inactive).
